Screening data: PubChem BioAssay, several laboratories
In the library only some 4.1% were active in any assay of this set; here they are far more common.
Mtb FBA inh: inhibits M. tuberculosis FBA enzyme; purified M. tuberculosis FBA, fluorescence read-out; inhibition, % at 1 µM; hit rate 2.3% among 360,000; AID 588726; in the data active = inhibition above about 27%;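 also: 0% = vehicle and 100% = reference inhibitor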
RecA intein inh: inhibitors of M. tuberculosis RecA intein splicing. P9WHJ3. cell-free RecA intein splicing, fluorescence. inhibition, % (no concentration beside the values). hit rate 0.75% among 290,000. AID 2221; in the data active = inhibition above about 30%; inconclusive = no clear call, values can overlap the other calls;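 also: 0% = vehicle wells and 100% = reference inhibitor control wells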
Vc quorum ag: quorum light induction in luxS cqsA deficient V. cholerae. V. cholerae BH1578 lux reporter, luminescence, 6 h. activation, % at 18.7 µM. hit rate 0.16% among 350,000. AID 588436; in the data active = activation mostly above about 9.7%, no sharp cut-off; inconclusive = no clear call, values can overlap the other calls; inactive = mostly below about 3.7%
Mtb UGM inh: inhibitors of M. tuberculosis UDP-galactopyranose mutase | P9WIQ1 | purified UGM, fluorescence polarization probe displacement | inhibition, % at 10 µM | hit rate 0.06% among 320,000; in the data active = inhibition above about 10%, passing the limit was not always enough; inconclusive = no clear call, values can overlap the other calls
Rv3671c inh: Rv3671c (M. tuberculosis) protease inhibition; inhibition, % at 5.96 µM; AID 2606; P9WHR9; hit rate 0.048% among 320,000; in the data active = inhibition above about 38%;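 also: extracellular domain of Rv3671c used as enzyme; 0% = enzyme with DMSO and 100% = no enzyme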
Target sequence (P9WHR9 whole entry, looked up, the tested form may be a part): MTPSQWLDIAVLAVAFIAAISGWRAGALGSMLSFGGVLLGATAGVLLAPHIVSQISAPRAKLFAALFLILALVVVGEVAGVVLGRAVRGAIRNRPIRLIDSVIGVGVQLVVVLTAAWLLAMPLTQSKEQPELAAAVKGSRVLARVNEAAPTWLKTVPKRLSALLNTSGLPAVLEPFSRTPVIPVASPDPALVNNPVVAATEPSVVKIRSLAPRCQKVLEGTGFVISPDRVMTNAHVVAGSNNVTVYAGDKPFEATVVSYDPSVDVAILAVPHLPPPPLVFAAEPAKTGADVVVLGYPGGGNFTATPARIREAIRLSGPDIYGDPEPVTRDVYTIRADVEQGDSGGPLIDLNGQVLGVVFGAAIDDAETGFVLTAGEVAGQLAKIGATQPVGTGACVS
GDH-TPI inh: inhibits GDH-TPI coupling enzymes, artifact for Mtb FBA screen; GDH-TPI coupled enzyme counterscreen, NADH absorbance; hit rate 1.2% among 360,000; inhibition, % at 4.8 µM; in the data active = inhibition above about 30%;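 also: 0% = DMSO wells and 100% = wells lacking the enzyme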
GFP chromophore: counter-screen: blocks GFP chromophore formation; shares compounds with RecA intein inh; cell-free GFP chromophore formation, fluorescence; EC50, µM; hit rate 83% among 2,100; AID 434968; call rule not given here
* marks the source's active call; other numbers are inactive results; i = inactive; ? = inconclusive; nt = not tested or not shown.

SMILES | Mtb FBA inh | RecA intein inh | Vc quorum ag | Mtb UGM inh | Rv3671c inh | GDH-TPI inh | GFP chromophore
O=C(Cc1ccccc1F)Nc1nc2ccccc2[nH]1 | 1 | 38* | -2 | 3 | -4 | 1 | >38
CCCCC(CCCCl)C(=O)Nc1ccccc1 (configuration not stated) | -3 | 0 | 0 | 0 | -2 | -3 | nt
N#CC1=C(N)Oc2n[nH]c(-c3cccs3)c2C1c1cccnc1 (configuration not stated) | -3 | 69* | i | 1 | -18 | 4 | >38
CN1CCN(C2=C(Cl)C(=O)C(c3cnc(N4CCCCC4)s3)=C(Cl)C2=O)CC1 | 5 | 83* | i | -2 | -7 | 14 | 3.7*
Cc1ccc(-c2nc(P(=O)(c3ccccc3)c3ccccc3)c(N3CCOCC3)o2)cc1 | -5 | 10 | nt | -2 | -8 | 7 | nt
CC(C)C[C@H]1CNC(=S)N1C[C@H]1CCCN1C[C@H](CC(C)C)N1C[C@H](Cc2ccc(O)cc2)N(CC2CCCCCC2)C1=S | -6 | nt | nt | nt | nt | nt | nt
CS(=O)(=O)c1ncc(Cl)c(C(=O)Nc2ccc3ccccc3c2)n1 | -1 | 31* | 0 | nt | nt | 1 | 12*
CCOC(=O)c1c(NC(=O)/C=C/C(=O)O)sc(C)c1-c1ccc(F)cc1 | 2 | 60* | 0 | 0 | -16 | 15 | 34*
[O-]C1=N/[N+](=C/c2ccccc2)CC1 | 0 | 81* | 0 | 1 | 2 | 8 | 30*
CCCc1noc2c1C(c1ccoc1)C(C#N)=C(N)N2 (configuration not stated) | 2 | 79* | i | 0 | -3 | 13 | >38
Fc1ccc(Sc2nc(-c3ccccc3)nnc2C(F)(F)F)cc1 | -4 | 71* | 0 | -3 | 1 | -3 | 0.89*
CC(/C=C/c1ccccc1)=N\Nc1nc2c(c(=O)[nH]c(=O)n2C)n1CCO | nt | -2 | nt | 0 | -1 | nt | nt
O=C(CCS(=O)(=O)c1ccccc1)Nc1cccc(-c2nc3ccccc3s2)c1 | 0 | 0 | i | -3 | -40 | -1 | nt
CS(=O)(=O)c1nc(-c2ccccc2)cc(C(F)(F)F)n1 | 3 | 66* | 2 | 5 | -9 | 3 | 13*
CCOC(=O)N1CCN(C(=O)CCCn2nnnc2CN2CCC(C)CC2)CC1 | 1 | 0 | 0 | 3 | 8 | 4 | nt
COC(=O)c1[nH]c2c(c1C)C(=O)CC(c1cccc(OC)c1)C2 (configuration not stated) | 1 | -1 | 0 | 0 | -1 | -1 | nt
O=C(CN1CCN(S(=O)(=O)c2ccc(Cl)cc2)CC1)Nc1ccc2c(c1)OCO2 | -2 | 47* | i | 1 | -2 | 8 | >38
N#Cc1c(N)n(-c2ccc(N)cc2)c2nc3ccccc3nc12 | -3 | 3 | -1 | 0 | -2 | 0 | nt
O=C(O)/C=C/C(=O)Nc1ccc(C2(c3ccc(NC(=O)/C=C/C(=O)O)cc3)c3ccccc3-c3ccccc32)cc1 | 0 | 71* | 0 | -4 | 17 | -7 | 27*
CSCCNC(=O)C1(C)CCN1C(=O)c1sccc1C (configuration not stated) | -1 | nt | -1 | nt | nt | 12 | nt
COc1cccc(OC(=O)CSc2nnc(-c3ccccc3Br)o2)c1 | 1 | 74* | 0 | 2 | 0 | 9 | 26*
CCOC(=O)c1nnc(-c2ccccc2)nc1Sc1ccccc1Cl | 0 | 40* | i | 0 | 4 | 3 | 2*
CC(=O)Nc1ccc(S(=O)(=O)/N=C2\C(=O)c3ccccc3C([O-])=C2n2cc[n+](-c3ccccn3)c2)cc1 | 3 | 85* | 4 | 5 | -97 | 4 | 6.1*
S=C1NCCC12C(=S)Nc1ccccc12 (configuration not stated) | 0 | 37* | 0 | -2 | 2 | 9 | >38
CCS(=O)(=O)c1ncc(Cl)c(C(=O)Nc2ccc(C)cc2)n1 | 0 | 65* | 1 | -1 | -1 | 17 | 23*
SMILES | Mtb FBA inh | RecA intein inh | Vc quorum ag | Mtb UGM inh | Rv3671c inh | GDH-TPI inh | GFP chromophore
Cc1ccc(NC(=O)Nc2ccccc2F)cc1S(=O)(=O)N1CCOCC1 | 1 | nt | 0 | 2 | -27 | 4 | nt
COC(=O)CN(C)C(=O)c1cccc(OC2CCN(S(=O)(=O)N(C)C)CC2)c1 | 2 | -2 | i | -3 | 4 | 4 | nt
O=C(N/N=C/C=C\c1ccccc1[N+](=O)[O-])c1ccccn1 | -1 | 0 | i | -1 | 2 | 12 | nt
[O-]C1=N/[N+](=C/c2ccccc2Cl)CC1 | 0 | 70* | 0 | -2 | 4 | -4 | 17*
COC(=O)C(NC(=O)c1ccccc1)C(C)(C)SCc1ccccc1 (configuration not stated) | -4 | nt | 0 | nt | nt | -2 | nt
CCSc1nnc(NC(=O)c2nc(S(=O)(=O)Cc3ccc(F)cc3)ncc2Cl)s1 | 2 | 85* | 0 | 0 | -8 | 3 | 21*
CC1=NN(c2ccccc2)C(=O)/C1=C/c1cn(C)c2ccccc12 | -8 | 37* | -1 | -2 | 5 | -7 | >38
COc1ccc(OC)c(S(=O)(=O)NC(=O)C2(C)CCN2C(=O)c2ccco2)c1 (configuration not stated) | -4 | nt | 0 | nt | nt | -4 | nt
COc1ccccc1NC(=O)c1oc2ccccc2c1C | -1 | nt | -1 | nt | nt | 5 | nt
CCC1CCCCN1S(=O)(=O)c1ccc(NC(=O)c2nc(S(C)(=O)=O)ncc2Cl)cc1 (configuration not stated) | 5 | 97* | 0 | 3 | -97 | 1 | 1.3*
COc1ccc(CCNS(=O)(=O)CCNC(=O)c2ccc3c(c2)OCO3)cc1OC | -2 | -1 | -1 | 0 | 7 | -6 | nt
COc1ccccc1-c1cc(C(F)(F)F)nc(S(=O)(=O)CCCC(=O)N2CCOCC2)n1 | 3 | 48* | -1 | 5 | -9 | 12 | 16*
[O-]C1=N/[N+](=C/c2ccc(Cl)c(Cl)c2)CC1 | 1 | 36* | 2 | -2 | 9 | 6 | 38*
CCC1S/C(=N/S(=O)(=O)c2ccc(N)cc2)NC1=O (configuration not stated) | -2 | nt | i | nt | nt | -12 | nt
Cc1[nH]nc2c1C(c1ccc3c(c1)OCO3)C(C#N)=C(N)O2 (configuration not stated) | 2 | 67* | i | 1 | 2 | 7 | 39*
O=C(NCc1cccs1)c1cccn2c(=O)c3sccc3nc12 | 6 | -6 | 0 | 0 | -3 | 31* | nt
CCC(C)[C@H](NC(=O)C1CCN(C(=O)[C@H](Cc2ccccc2)NS(=O)(=O)c2ccc(C)cc2)CC1)C(=O)O (some centres not stated) | 0 | 0 | 0 | 0 | -15 | 0 | nt
COC(=O)c1ccccc1NC1=C/C(=N\S(=O)(=O)c2cccs2)c2ccccc2C1=O | -1 | 81* | -4 | 4 | -88 | 16 | 0.1*
CC(CCc1ccccc1)NC(=O)COC(=O)c1ccc(S(C)(=O)=O)c([N+](=O)[O-])c1 (configuration not stated) | 2 | 55* | i | -3 | -36 | 0 | 32*
